Source: PubChem (National Center for Advancing Translational Sciences (NCATS))
Giardia killer: Giardia lamblia killing; activity change, % at 7.66 µM, hits read low; 340,000 tested, 0.15% active; Giardia lamblia trophozoite viability; in the data active = activity change below about -80%; inconclusive = between about -30% and that limit;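 also: parasites exposed to compound for two days anaerobically before the ATP read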
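Trophozoites 100 cells/well + cpd; 48 hrs, 37 deg C, anaerobic. ATPLite 1-Step added, 15-30 min RT, luminescence read (ATP-based viability).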
D3 ag: activates the human D3 dopamine receptor. P35462. D3R DiscoveRx beta-arrestin cells, luminescence, 90 min. max activation, %. 410,000 tested, 0.58% active; in the data active = max activation above about 30%
Target sequence (P35462 whole entry, looked up): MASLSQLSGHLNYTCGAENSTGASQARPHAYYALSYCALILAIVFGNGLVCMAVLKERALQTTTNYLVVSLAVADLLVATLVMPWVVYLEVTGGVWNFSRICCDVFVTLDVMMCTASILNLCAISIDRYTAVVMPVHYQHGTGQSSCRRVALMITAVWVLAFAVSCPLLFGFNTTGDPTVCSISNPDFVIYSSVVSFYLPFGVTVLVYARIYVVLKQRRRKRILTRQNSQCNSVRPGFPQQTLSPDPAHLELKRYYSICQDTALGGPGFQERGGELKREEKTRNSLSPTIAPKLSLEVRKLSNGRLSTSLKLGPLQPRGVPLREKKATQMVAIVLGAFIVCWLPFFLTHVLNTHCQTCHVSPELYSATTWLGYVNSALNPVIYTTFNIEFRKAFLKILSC
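Agonist-mode cell screen: cells plated at 1500/well and incubated overnight at 37 °C, then exposed to library compounds for 90 min at 37 °C. Detection reagent was added for 30–60 min at room temperature, and luminescence was read.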
DRD3 antagonist: blocks the human D3 dopamine receptor; P35462; AID 652054; 360,000 tested, 2.5% active; D3R cells, DiscoveRx beta-arrestin luminescence, antagonist mode; active compounds read low; max response, negative = inhibition, %; in the data active = max response below about -50%; inconclusive = no clear call, values can overlap the other calls
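Cells expressing the human receptor were seeded at 1500 cells/well, incubated overnight at 37 degrees C in 5% CO2, then exposed to library compounds with dopamine controls for 90 minutes at 37 degrees C before luminescent detection.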
B2AR arrestin: recruits beta-arrestin to the human beta2-adrenergic receptor | AID 492947 | P07550 | 330,000 tested, 0.02% active | beta-arrestin recruitment to beta2AR, cell-based reporter | Potency, µM (series often up to 46.1 µM), hits mostly activators; active = well fitted activation curve with a large enough effect; inconclusive = small, poorly fitted or top-dose-only effect; also: nearly all actives have a fitted effect of over 65% in size
Of the large screens only hits and unclear results are named; the others gave an inactive call; ! = repeats disagree. A selection: hits, their analogues and other compounds. The true share with any hit is near 2.8%.

Cc1nc(N2CCN(c3ccccn3)CC2)c2c(C)c(C(=O)Nc3c(F)cc(F)cc3Br)sc2n1	D3 ag 39
O=C(Nc1ccc2nc(SCCOc3ccccc3Cl)sc2c1)c1cccs1	none (no result: Giardia killer, DRD3 antagonist, B2AR arrestin)
COc1cc2c(cc1OC)CN(Cc1ccccc1)CC2	none
Oc1c(CN2CCOCC2)cc(COCc2ccccc2)c2cccnc12	DRD3 antagonist -67, B2AR arrestin 5.8µM
C#CCOCCOCCOCCNc1nc(N2CCN(C(=O)CCCCCCCCCCNC(=O)Cn3cc(CCCCCN)nn3)CC2)nc(N2CCN(C(=O)CCCCCCCCCCNC(=O)[C@H]([C@@H](C)CC)n3cc(CCCCN=C(N)N)nn3)CC2)n1	Giardia killer inconclusive, DRD3 antagonist -63
CC(=O)NCCCS(=O)(=O)O	none (no result: Giardia killer, DRD3 antagonist, B2AR arrestin)
Cc1ccc(C(=O)N2CCN(CCNC(=O)C(=O)NCc3ccc(Cl)cc3)CC2)cc1	DRD3 antagonist -78
Cc1cccc(N2CCN(C(=O)CNC(=O)C3CCCCC3)CC2)c1C	none
O=C(Nc1nnc(CCc2ccccc2)s1)C1CCN(C(=O)c2ccco2)CC1	none (no result: D3 ag, DRD3 antagonist, B2AR arrestin)
Cc1cccc(N2CCN(C(=O)CC(NC(=O)c3ccccc3)c3ccccc3)CC2C)c1 (stereo not drawn)	none
OC(COCc1cccs1)CN1CCCCCC1 (stereo not drawn)	none
CCSC1=NC2(CCCCC2)Nc2sc3c(c21)CCCC3	DRD3 antagonist -61
COc1ccc(C2C(C#N)=C(N)N(c3sc4c(c3C#N)CCCC4)C3=C2C(=O)CC(C)(C)C3)cc1 (stereo not drawn)	none
OC(CCCN1CCCCC1)(c1ccccc1)c1ccc(C(F)(F)F)cc1 (stereo not drawn)	DRD3 antagonist -99 (no result: B2AR arrestin)
O=C(/C=C/c1ccc(F)cc1)NNC(=O)CCN1CCN(Cc2ccccc2)CC1	none
CCOc1ccccc1NC(=O)C1CCN(S(=O)(=O)Cc2ccccc2)CC1	none (no result: Giardia killer, DRD3 antagonist, B2AR arrestin)
COc1ccc(S(=O)(=O)N2CCN(c3ccccc3OC)CC2)cc1OC	none
COc1ccccc1N1CCN(Cc2ccc(C(=O)O)cc2)CC1	none
CC12CCC(C(=O)N(CSC(=S)N/N=C\c3ccccc3)C1=O)C2(C)C (stereo not drawn)	DRD3 antagonist -69.1
C[C@@H]1C/C=C/C=C/C=C/C=C/[C@H](O[C@@H]2O[C@H](C)[C@@H](O)[C@H](N)[C@@H]2O)C[C@@H]2O[C@](O)(C[C@@H](O)C[C@H]3O[C@@H]3/C=C/C(=O)O1)C[C@H](O)[C@H]2C(=O)O	none (no result: Giardia killer, DRD3 antagonist, B2AR arrestin)
O=C(Nc1nc(-c2ccc(-c3ccccc3)cc2)cs1)C1CCCO1 (stereo not drawn)	none
COC(=O)c1ccc(C)c(NC(=O)c2ccc(CN3CCc4ccccc4C3)cc2)c1	DRD3 antagonist -92
COC(=O)C(C(C)C)N1CC(=O)c2ccccc2S1(=O)=O (stereo not drawn)	none (no result: D3 ag, DRD3 antagonist, B2AR arrestin)
CCCn1c(=O)c2ccccc2n2c(SCCOc3ccc(Cl)cc3)nnc12	DRD3 antagonist -50
Cc1[nH]n(-c2cccc(Cl)c2)c(=O)c1-c1ccccc1	DRD3 antagonist -52
COc1ccc(CN2CCC(C(=O)NC(C)c3cccc4ccccc34)CC2)cc1 (stereo not drawn)	DRD3 antagonist inconclusive (no result: Giardia killer, B2AR arrestin)
CC1CCN(C(=O)Cn2ncc3c4ccccc4n(Cc4ccc(Cl)cc4)c3c2=O)CC1	none (no result: Giardia killer, DRD3 antagonist, B2AR arrestin)
C#CCOCCOCCOCCNc1nc(N2CCN(C(=O)Cn3cc(CCCN=C(N)N)nn3)CC2)nc(N2CCN(C(=O)[C@H]([C@@H](C)CC)n3cc(CCCCN)nn3)CC2)n1	none
CC(=O)N1Cc2cc(C(=O)NCC(F)(F)F)nc(-c3cccc(-c4cccnc4)c3)c2[C@H]1CCO	DRD3 antagonist inconclusive (no result: Giardia killer, B2AR arrestin)
CCCS(=O)(=O)N1CCN(Cc2ccccc2OCC)CC1	DRD3 antagonist inconclusive
CC(C(O)c1ccccc1)N(C)CCOC(c1ccccc1)c1ccccc1 (stereo not drawn)	none (no result: Giardia killer, DRD3 antagonist, B2AR arrestin)
O=C(NC(=S)Nc1ccccn1)c1cc(-c2ccccc2)nc2ccccc12	none
O=C(CCNC(=O)Cn1cnc2ccccc2c1=O)NCC1CCCO1 (stereo not drawn)	none
COc1ccc(OCCCC(=O)Nc2cccnc2)cc1	DRD3 antagonist -90
OC(COCc1cccs1)CN1CCN(c2ccccn2)CC1 (stereo not drawn)	D3 ag 57
c1csc(-c2nn3c(C4COc5ccccc5O4)nnc3s2)c1 (stereo not drawn)	none
Cc1cc(N2CCN(C)CC2)nc2ccc(NC(=O)CCC(=O)NCCC3=CCCCC3)cc12	DRD3 antagonist -53 (no result: B2AR arrestin)
CCC1Nc2ncnc(N3CCN(c4ccccc4)CC3)c2N(Cc2ccc(OC)cc2)C1=O (stereo not drawn)	DRD3 antagonist -149
COc1ccccc1N1CCN(Cc2ccsc2)CC1	DRD3 antagonist -92
Cc1onc(-c2c(F)cccc2Cl)c1C(=O)N1CCc2ccccc21	D3 ag 34
COc1cc(-c2cc(C(=O)Nc3ccc(C)c(S(=O)(=O)N4CCOCC4)c3)c3ccccc3n2)cc(OC)c1OC	D3 ag 33
O=C(COc1ccc(S(=O)(=O)N2CCCCC2)cc1)NCc1cccnc1	D3 ag 36
OCCN1CCN(c2cc(-c3ccccc3)c3ccccc3n2)CC1	DRD3 antagonist -81
COc1ccc(C2Nc3ccccc3C(=O)N2Cc2ccccc2)cc1COc1ccc(Cl)cc1Cl (stereo not drawn)	none (no result: Giardia killer, D3 ag, DRD3 antagonist)
O=C(Nc1ccc([N+](=O)[O-])cc1Cl)c1cc(Cl)cc(Cl)c1O	none (no result: D3 ag, DRD3 antagonist, B2AR arrestin)
CCN(C(=O)Cn1c(=O)n(CC2CCC(C(=O)NC)CC2)c(=O)c2sccc21)c1ccccc1 (stereo not drawn)	none (no result: Giardia killer, DRD3 antagonist, B2AR arrestin)
OC(COCc1ccc(Cl)cc1)CN1CCN(c2ccccn2)CC1 (stereo not drawn)	D3 ag 59
CCn1c(SCCN2CCCCC2)nnc1-c1ccc(S(=O)(=O)N2CCOCC2)cc1	DRD3 antagonist -74
COc1cccc(C2CC(C(F)(F)F)n3nc(C(=O)Nc4c(C)n(C)n(-c5ccccc5)c4=O)cc3N2)c1 (stereo not drawn)	DRD3 antagonist -87
CC(C)(CN1CCN(C(c2ccccc2)c2ccccc2)CC1)NS(=O)(=O)c1ccccc1	DRD3 antagonist -53
O=C(CN1CCC(C(=O)c2ccc(F)cc2)CC1)NCc1ccccc1F	DRD3 antagonist -79.3
Cc1nc2ccccc2nc1OCC(=O)NCc1ccc2c(c1)OCO2	DRD3 antagonist -64.8
COc1ccccc1N1CCN(CC(=O)Nc2cccc(F)c2)CC1	none
O=C(Nc1nc(-c2nc3ccccc3s2)cs1)c1ccc(S(=O)(=O)N2CCOCC2)cc1	D3 ag 51
CCCN1CCC(=O)N(C(CSc2ccc(OC)cc2)c2ccccc2)CC1 (stereo not drawn)	none (no result: D3 ag, DRD3 antagonist, B2AR arrestin)
CC(NS(=O)(=O)c1ccc(Br)cc1)C(=O)NCc1ccco1 (stereo not drawn)	none
Nc1nonc1OCCOCCOCCOc1nonc1N	DRD3 antagonist -59
Cc1ccccc1-c1cc(C(=O)Nc2sc(C(=O)OC(C)C)c(C)c2C#N)c2ccccc2n1	DRD3 antagonist -68.4
Cc1nc(-c2ccc(Cl)cc2)sc1C1(C)CC(c2ccccc2)=NO1 (stereo not drawn)	none (no result: B2AR arrestin)
CN1CCN(/C(=N\O)c2nonc2N)CC1	DRD3 antagonist -68
COc1ccc(-c2nc(CS(=O)CC(=O)NCCc3ccccc3)c(C)o2)cc1OC (stereo not drawn)	none (no result: Giardia killer, DRD3 antagonist, B2AR arrestin)
O=C(c1ccccc1)c1nn(-c2ccccc2)c(=O)cc1C(F)(F)F	none
O=[N+]([O-])c1cccc(/C=N/n2c(COc3ccccc3)n[nH]c2=S)c1	none
O=C(Cn1cc(COc2ccc(Br)cc2)nn1)c1ccc(O)cc1	none (no result: B2AR arrestin)
COc1cc(NC(=O)c2cccnc2)c(OC)cc1NC(=O)c1ccc(Br)cc1	D3 ag 121
O=C(O)CNCC1COc2ccccc2O1 (stereo not drawn)	none
O=C(Nc1ccn(CCCNC2CCN(Cc3ccccc3)CC2)c(=O)n1)OCc1ccccc1	DRD3 antagonist -53 (no result: Giardia killer, B2AR arrestin)
